Source: PubChem BioAssay (NCI)
Compounds without any hit were thinned out: in the full panel of roughly 83,000, 20% have a hit.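 Testing used 96-well plates and a 48-hour single-concentration exposure. Example: -40 means 40% of the starting cells died.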 Active and inactive are the calls of the source. How the source made its calls: active means growth percent below 10; inactive means the rest.

Legend:
Assay in all cases: NCI-60 one-dose screen, 48 h (100 = growth as untreated, 0 = no growth, -100 = all killed)
Conditions in all cases: 10 µM unless noted
MOLT-4 leukemia = tested on: MOLT-4 leukemia
SR leukemia = tested on: SR leukemia
RPMI-8226 leukemia = tested on: RPMI-8226 leukemia
OVCAR-8 ovarian = tested on: OVCAR-8 ovarian
OVCAR-5 ovarian = tested on: OVCAR-5 ovarian
OVCAR-4 ovarian = tested on: OVCAR-4 ovarian
SK-OV-3 ovarian = tested on: SK-OV-3 ovarian
IGROV1 ovarian = tested on: IGROV1 ovarian
OVCAR-3 ovarian = tested on: OVCAR-3 ovarian
HS 578T breast = tested on: HS 578T breast
NCI/ADR-RES ovarian = tested on: NCI/ADR-RES ovarian
T-47D breast = tested on: T-47D breast
BT-549 breast = tested on: BT-549 breast
MDA-MB-435 melanoma = tested on: MDA-MB-435 melanoma
SW-620 colon = tested on: SW-620 colon
MCF7 breast = tested on: MCF7 breast
HCT-116 colon = tested on: HCT-116 colon
HCC-2998 colon = tested on: HCC-2998 colon
KM12 colon = tested on: KM12 colon

Measured: growth

CCC1(C(C)C)C(=O)NC(=S)NC1=O
inactive: MOLT-4 leukemia 105% | SR leukemia 104% | RPMI-8226 leukemia 98.8% | OVCAR-8 ovarian 101% | OVCAR-5 ovarian 102% | OVCAR-4 ovarian 107% | SK-OV-3 ovarian 118% | IGROV1 ovarian 113% | OVCAR-3 ovarian 101% | HS 578T breast 96.3% | NCI/ADR-RES ovarian 115% | T-47D breast 106% | BT-549 breast 113% | MDA-MB-435 melanoma 101% | SW-620 colon 97% | MCF7 breast 105% | HCT-116 colon 106% | HCC-2998 colon 117% | KM12 colon 100%

CC(CC1CCCCC1)NCc1ccccc1 (stereo unspecified)
inactive: MOLT-4 leukemia 100% | SR leukemia 105% | RPMI-8226 leukemia 106% | OVCAR-8 ovarian 106% | OVCAR-5 ovarian 91.1% | OVCAR-4 ovarian 113% | SK-OV-3 ovarian 111% | IGROV1 ovarian 107% | OVCAR-3 ovarian 105% | HS 578T breast 98.5% | NCI/ADR-RES ovarian 93.7% | T-47D breast 102% | BT-549 breast 97.7% | MDA-MB-435 melanoma 103% | SW-620 colon 94% | MCF7 breast 96.4% | HCT-116 colon 96.6% | HCC-2998 colon 95.3% | KM12 colon 101%

COC(=O)[C@@H](C)C[C@H](Cc1ccccc1)NC(=O)c1csc([C@@H](C[C@H](C(C)C)N(C)C(=O)[C@@H](NC(=O)[C@H]2CCCCN2C)C(C)C)OC(C)=O)n1
inactive: OVCAR-8 ovarian 22.7% | OVCAR-5 ovarian 26.4% | OVCAR-4 ovarian 44.6% | SK-OV-3 ovarian 13.4% | IGROV1 ovarian 25.7% | T-47D breast 54.7% | SW-620 colon 22.9% | MCF7 breast 19.6% | HCC-2998 colon 12.9%
active: MOLT-4 leukemia 4.52% | SR leukemia 6.8% | RPMI-8226 leukemia 8.34% | OVCAR-3 ovarian -24.4% | HS 578T breast -2.62% | NCI/ADR-RES ovarian 5.63% | BT-549 breast -20.5% | MDA-MB-435 melanoma -54.7% | HCT-116 colon -21.2% | KM12 colon 4.46%

Cc1sc2c(c1C)C(c1ccc(Cl)cc1)=N[C@@H](CC(=O)OC(C)(C)C)c1nnc(C)n1-2
inactive: MOLT-4 leukemia 48.3% | SR leukemia 19.2% | RPMI-8226 leukemia 23.5% | OVCAR-8 ovarian 53% | OVCAR-5 ovarian 45.4% | OVCAR-4 ovarian 42.6% | SK-OV-3 ovarian 39.3% | IGROV1 ovarian 31.4% | OVCAR-3 ovarian 20% | NCI/ADR-RES ovarian 34.2% | T-47D breast 51.9% | BT-549 breast 58.5% | MDA-MB-435 melanoma 30% | SW-620 colon 52.4% | MCF7 breast 19.1% | HCT-116 colon 31% | HCC-2998 colon 19.1% | KM12 colon 40.7%
active: HS 578T breast -4.04%

COc1ccc2c(c1)c(-c1nc(-c3cn(C)c4ncccc34)cs1)cn2CCCCN1CCCCC1
inactive: SK-OV-3 ovarian 38.5% | HS 578T breast 58.3% | T-47D breast 61% | BT-549 breast 85.1% | HCC-2998 colon 95.3%
active: MOLT-4 leukemia -65% | SR leukemia -54.3% | RPMI-8226 leukemia -42% | OVCAR-8 ovarian -65.2% | OVCAR-5 ovarian -69.2% | OVCAR-4 ovarian -6.02% | IGROV1 ovarian -62.5% | OVCAR-3 ovarian -78.4% | NCI/ADR-RES ovarian 5.12% | MDA-MB-435 melanoma -88.9% | SW-620 colon -64.3% | MCF7 breast -76.5% | HCT-116 colon -93% | KM12 colon -68.7%

N/C(=N\N=C\c1ccc(-c2ccccc2)cc1)N[N+](=O)[O-]
active: MOLT-4 leukemia 5.54% | SR leukemia 5.79% | OVCAR-3 ovarian -19.8% | MDA-MB-435 melanoma -27.4%
inactive: RPMI-8226 leukemia 20.1% | OVCAR-8 ovarian 42.6% | OVCAR-5 ovarian 56.9% | OVCAR-4 ovarian 61.5% | SK-OV-3 ovarian 35.4% | IGROV1 ovarian 34.6% | HS 578T breast 44.3% | NCI/ADR-RES ovarian 19.4% | T-47D breast 36.1% | BT-549 breast 52% | SW-620 colon 20.7% | MCF7 breast 13.6% | HCT-116 colon 28.7% | HCC-2998 colon 60.9% | KM12 colon 32.1%

COC(=O)[C@@H](C)C[C@H](Cc1ccc(F)cc1)NC(=O)c1csc([C@@H](C[C@H](C(C)C)N(C)C(=O)[C@@H](NC(=O)[C@H]2CCCCN2C)C2CC2)OC(C)=O)n1
active: OVCAR-3 ovarian -25% | BT-549 breast -0.522% | MDA-MB-435 melanoma -50.1% | HCT-116 colon 3.44%
inactive: MOLT-4 leukemia 17.8% | SR leukemia 17.5% | RPMI-8226 leukemia 20.4% | OVCAR-8 ovarian 22.4% | OVCAR-5 ovarian 49.8% | OVCAR-4 ovarian 46% | SK-OV-3 ovarian 29.1% | IGROV1 ovarian 30.7% | HS 578T breast 41.1% | NCI/ADR-RES ovarian 76.4% | T-47D breast 60.1% | SW-620 colon 27.2% | MCF7 breast 19.6% | HCC-2998 colon 28.8% | KM12 colon 14%

CCNc1nc(Cl)nc(NCC)n1
inactive: MOLT-4 leukemia 69.8% | SR leukemia 75.8% | RPMI-8226 leukemia 94.3% | OVCAR-8 ovarian 58.9% | OVCAR-5 ovarian 104% | OVCAR-4 ovarian 95.6% | SK-OV-3 ovarian 109% | IGROV1 ovarian 29.4% | OVCAR-3 ovarian 108% | HS 578T breast 96.8% | NCI/ADR-RES ovarian 101% | T-47D breast 91% | BT-549 breast 108% | MDA-MB-435 melanoma 94.8% | SW-620 colon 101% | MCF7 breast 98.7% | HCT-116 colon 88.1% | HCC-2998 colon 104% | KM12 colon 106%

ClCCN(CCCl)c1nc(Cl)c(C2CC(c3ccccc3)=NN2c2cc(Cl)cc(Cl)c2)s1 (stereo unspecified)
inactive: MOLT-4 leukemia 101% | SR leukemia 112% | RPMI-8226 leukemia 108% | OVCAR-8 ovarian 100% | OVCAR-5 ovarian 102% | OVCAR-4 ovarian 96.9% | SK-OV-3 ovarian 105% | IGROV1 ovarian 101% | OVCAR-3 ovarian 103% | HS 578T breast 102% | NCI/ADR-RES ovarian 103% | T-47D breast 97.8% | BT-549 breast 107% | MDA-MB-435 melanoma 109% | SW-620 colon 98.5% | MCF7 breast 97.5% | HCT-116 colon 98.1% | HCC-2998 colon 105% | KM12 colon 100%

CC(=O)O[C@H]1CC[C@H]2[C@@H]3CC=C4c5nc(-c6ccccc6)sc5CC[C@]4(C)[C@H]3CC[C@]12C
active: SR leukemia 8.39% | RPMI-8226 leukemia -37.3%
inactive: MOLT-4 leukemia 46.1% | OVCAR-8 ovarian 77.9% | OVCAR-5 ovarian 75.9% | OVCAR-4 ovarian 87.2% | SK-OV-3 ovarian 94.5% | IGROV1 ovarian 97.2% | OVCAR-3 ovarian 92.9% | HS 578T breast 64.2% | NCI/ADR-RES ovarian 71.1% | T-47D breast 52.4% | BT-549 breast 64.8% | MDA-MB-435 melanoma 59.2% | SW-620 colon 55% | MCF7 breast 67.7% | HCT-116 colon 51.2% | HCC-2998 colon 54% | KM12 colon 42.3%

COc1ccc(C(O)(C(=O)O)c2ccc(OC)cc2)cc1
inactive: MOLT-4 leukemia 87.1% | SR leukemia 102% | RPMI-8226 leukemia 78.2% | OVCAR-8 ovarian 93.3% | OVCAR-5 ovarian 103% | OVCAR-4 ovarian 97.8% | SK-OV-3 ovarian 99.1% | IGROV1 ovarian 87.5% | OVCAR-3 ovarian 106% | HS 578T breast 94.6% | NCI/ADR-RES ovarian 97.8% | T-47D breast 76.4% | BT-549 breast 106% | MDA-MB-435 melanoma 102% | SW-620 colon 95.2% | MCF7 breast 88.6% | HCT-116 colon 83.2% | HCC-2998 colon 90.6% | KM12 colon 87.7%

C1CCC2(CC1)OOCNCOO2
inactive: MOLT-4 leukemia 77.9% | SR leukemia 62.8% | RPMI-8226 leukemia 102% | OVCAR-8 ovarian 101% | OVCAR-5 ovarian 109% | OVCAR-4 ovarian 112% | SK-OV-3 ovarian 105% | IGROV1 ovarian 104% | OVCAR-3 ovarian 103% | HS 578T breast 115% | NCI/ADR-RES ovarian 101% | T-47D breast 89.8% | BT-549 breast 106% | MDA-MB-435 melanoma 101% | SW-620 colon 103% | MCF7 breast 45.7% | HCT-116 colon 92.8% | HCC-2998 colon 106% | KM12 colon 95.9%

O=C1N[C@@H]2[C@@H](O)[C@@H](O)[C@H](O)C[C@H]2c2cc3c(c(O)c21)OCO3
active: MOLT-4 leukemia -6.14% | SR leukemia 6.14% | RPMI-8226 leukemia -24.2% | OVCAR-8 ovarian -7.71% | OVCAR-5 ovarian -13.4% | OVCAR-4 ovarian -23.7% | SK-OV-3 ovarian -11.2% | IGROV1 ovarian -7.85% | OVCAR-3 ovarian -10.8% | HS 578T breast -14.2% | NCI/ADR-RES ovarian 1.95% | T-47D breast -8.46% | BT-549 breast -12.5% | MDA-MB-435 melanoma -42.2% | SW-620 colon -0.0451% | MCF7 breast 1.73% | HCT-116 colon -1.49% | HCC-2998 colon -22.8% | KM12 colon -11.5%

CC(C)COC(C[N+](=O)[O-])C(Cl)(Cl)Cl (stereo unspecified)
inactive: MOLT-4 leukemia 103% | SR leukemia 94.7% | RPMI-8226 leukemia 116% | OVCAR-8 ovarian 101% | OVCAR-5 ovarian 109% | OVCAR-4 ovarian 101% | SK-OV-3 ovarian 106% | IGROV1 ovarian 103% | OVCAR-3 ovarian 115% | HS 578T breast 119% | NCI/ADR-RES ovarian 94.2% | T-47D breast 111% | BT-549 breast 106% | MDA-MB-435 melanoma 111% | SW-620 colon 107% | MCF7 breast 98.8% | HCT-116 colon 111% | HCC-2998 colon 102% | KM12 colon 104%
